Several values for one entry are separate records, joined by “and”; a condition that tells them apart may be missing. Identical values can stand only once. Hit rate of the full screen: of about 420,000 compounds, about 64,000 (15%) were called active. Where a call stands in place of a potency, no number is given. About 27% were inconclusive and are not listed. Calls follow the shape of the dose curve; as a rule, active = well fitted inhibition curve with a large enough effect; inconclusive = small, poorly fitted or top-dose-only effect; inactive = flat fitted curve, though single readings scatter. The sample as a whole holds a higher share of actives than the screen did.
experiment: qHTS for Inhibitors of human tyrosyl-DNA phosphodiesterase 1 (TDP1): qHTS in cells in absence of CPT; conditions: DT40 Tdp1-/- hTDP1 cells, no CPT, ATP luminescence, 48 h; series mostly up to 46.2 µM; also: nearly all actives have a fitted effect of over 55% in size
How it was run: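 Cells were dispensed at 400 per well, compounds added by pin tool, plates incubated ≥48 hr at 37 °C, then CellTiter-Glo added for 30 min at room temperature before luminescence reading. Line: DT40 Tdp1-/- complemented with hTDP1; camptothecin omitted.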
Potency is read from the fitted curve at half-maximal effect.

Row | SMILES | Potency | activity change, negative = growth inhibition
1 | CO[C@@H]1C[C@@H](C[C@H]2CC[C@H](C)[C@@H]([C@@H](C)C(=O)O)O2)O[C@]2(O[C@](C)([C@H]3CC[C@@](C)(C4OC([C@H]5O[C@@](O)(CO)[C@H](C)C[C@@H]5C)C[C@@H]4C)O3)C[C@H]2C)[C@@H]1C (stereo partly specified) | 0.588 µM (active) | –
2 | CC(CCC(=O)O)C1CCC2C3C(O)C[C@@H]4CC(O)CC[C@@]4(C)C3CC[C@@]12C (stereo partly specified) | inactive | –
3 | CCN(CC)C(=O)c1ccc(NC(=O)c2cc(-n3cnnc3)ccc2Cl)cc1 | inactive | –
4 | O=C(CN1CCCCC1)Nc1ccc(Br)cc1C(=O)c1ccccc1Cl | inactive | –
5 | Cc1ccc(C(C)C)c(OCC(=O)N2CCN(CC(=O)N3CCOCC3)CC2)c1 | inactive | –
6 | CN(Cc1cccc2ncccc12)C(=O)c1cnn(-c2nccc(-c3ccccc3F)n2)c1C1CC1 | 3.66 µM (active) | –
7 | CC(C)CN1CCN(Cc2ccccc2C(F)(F)F)CC1CCO (stereo unspecified) | inactive | –
8 | O=c1[nH]c(=O)n(CCc2ccc(F)cc2)c(O)c1/C=N/N1CCCCC1 | inactive | –
9 | CC(C)Nc1nc(Cl)nc(NC(C)C)n1 | inactive | –
10 | COc1cc(C(c2c(O)c3ccccc3oc2=O)c2c(C)n(C)n(-c3ccccc3)c2=O)ccc1O (stereo unspecified) | inactive | –
11 | O=c1oc2ccccc2c(O)c1C(c1ccccc1O)c1c(O)c2ccccc2oc1=O | – | -17.6% [at 9.04 µM] (inactive)
12 | CC(C)(Cc1c[nH]c2ccc(Cl)cc12)NCCOc1ccccc1OCC1CC1 | 26.6 µM (active) and 5.17 µM (active) | –
13 | Oc1cc2c(cc1CN1CCN(c3ccccc3)CC1)OCO2 | inactive | –
14 | COC(=O)CN1C(=O)C2(C(C(=O)OC)=C(N)Oc3ccccc32)C2=C1CC(C)(C)CC2=O (stereo unspecified) | inactive | –
15 | Cc1ccc(-n2c(O)c(C=NCC3CCCO3)c(=O)[nH]c2=O)c(C)c1 (stereo unspecified) | inactive | –
16 | C[C@]12CCC3C(CC[C@H]4[C@H](O)[C@H](O)CC[C@]34C)C1CCC2=O (stereo partly specified) | 13 µM (active) | –
17 | CC(=O)NC(=O)NC(C)Cc1ccccc1 (stereo unspecified) | inactive | –
18 | Cn1c(O)c(C=Nc2ccc3c(c2)CCC3)c(=O)n(C)c1=O | inactive | –
19 | N#Cc1ccc(Cn2cc(C(=O)c3ccco3)c3ccccc32)cc1 | 23.1 µM (active) | –
20 | CCN1C(=O)NC(=O)C2(CCCC2)C1=O | inactive | –
21 | O=Cc1cn(Cc2ccc(F)cc2Cl)c2ccccc12 | 18.4 µM (active) | –

Row | SMILES | Potency | activity change, negative = growth inhibition
22 | O=C(Nc1cccc2ccccc12)N1CCC2(CC1)OCCO2 | inactive | –
23 | O=C1C2CCN(CC2)C1(CO)CO | 5.96 µM (active) and 4.61 µM (active) | –
24 | OC1/C(=C/c2ccc(C(F)(F)F)cc2)N2CCC1CC2 (stereo unspecified) | inactive | –
25 | Cc1nc2ccccc2c(=O)n1-c1ccc(Cl)cc1Cl | 23.1 µM (active) | –
26 | Cc1ncsc1CCCl | inactive | –
27 | COc1ccc(CCn2c(O)c(C=NCCCn3ccnc3)c(=O)[nH]c2=O)cc1OC | inactive | –
28 | O=C(O)C1CSC(c2cccnc2)N1 (stereo unspecified) | inactive | –
29 | N#CC1=C(N)Oc2c(c(=O)oc3ccccc23)C1c1ccccc1OC(=O)c1cccs1 (stereo unspecified) | 23.1 µM (active) | –
30 | CCN1C(=O)C(=Cc2c(C)n(CC(=O)NCC3CCCO3)c3ccccc23)C(=O)N(CC)C1=S (stereo unspecified) | inactive | –
31 | COc1ccc(-n2c(O)c(C(C)=Nc3ccc4c(c3)CCC4)c(=O)[nH]c2=O)cc1 | inactive | –
32 | CC(=O)OC1C2(CC3N4C(=O)C5(CO)SSC4(CC31O)C(=O)N5C)OC(C)C(C)(C)C2=O (stereo unspecified) | 0.164 µM (active) | –
33 | Cc1cc(C(=O)OCC(=O)Nc2c(F)cccc2F)c(C)n1C1CC1 | inactive | –
34 | O=C(CCCn1c(=O)[nH]c2cc(Cl)ccc2c1=O)N1CCC2(CC1)OCCO2 | inactive | –
35 | C[C@]12CCCCC1=CC(=O)C1C2CC[C@@]2(C)C1C[C@@H](F)[C@@H]2O (stereo partly specified) | 16.4 µM (active) | –
36 | C=Cn1ccnc1P(=S)(c1cc(N(CC)CC)ns1)c1nccn1C=C | inactive | –
37 | COc1ccc(-c2nc(CS(=O)CC(=O)N3CCC4(CC3)OCCO4)c(C)o2)cc1 (stereo unspecified) | inactive | –
38 | C[C@]12CCC3C(CC[C@H]4C[C@@H](O)CC[C@]34C)C1CC[C@@H]2O (stereo partly specified) | inactive | –
39 | CC(C)N(CC#CCC1(O)c2ccccc2-c2ccccc21)C(C)C | inactive | –
40 | CCN1CCN(C(=O)Cc2coc3cc(C)cc(C)c23)CC1 | inactive | –
41 | c1cc2c(cc1[C@H]1OC[C@H]3[C@@H]1CO[C@@H]3c1ccc3c(c1)OCO3)OCO2 | inactive | –
42 | c1ccc(C(CN2CCCCC2)c2ccccc2)cc1 | inactive | –

Row | SMILES | Potency | activity change, negative = growth inhibition
43 | O=C(N/N=C/c1c(O)n(Cc2ccccc2)c(=O)[nH]c1=O)c1ccccc1 | inactive | –
44 | CCOC(=O)CC1=C(C(=O)OCC)C2(C(=O)N1)C(C(=O)OC)=C(N)Oc1ccccc12 (stereo unspecified) | inactive | –
45 | CC(C)C(N)C(=O)OCCOCn1cnc2c(=O)[nH]c(N)nc21 (stereo unspecified) | 4.11 µM (active) | –
46 | O=c1c2ccccc2nc(-c2ccc(Cl)cc2Cl)n1-c1ccncc1 | inactive | –
47 | c1ccc(CC2CCCCN2)cc1 (stereo unspecified) | inactive | –
48 | CNP1(NC)=Nc2nn(-c3ccccc3)c(N)c2C(c2ccccc2)=N1 | inactive | –
49 | CN1CCN(C(=O)O[C@@H]2c3nccnc3C(=O)N2c2ccc(Cl)cn2)CC1 | inactive | –
50 | Cc1ccc(Cl)cc1N1CCN(C(=O)C2CCC(CNS(=O)(=O)c3cccs3)CC2)CC1 (stereo unspecified) | 18.4 µM (active) | –
51 | Cc1ccc(OC(=O)N(C)C[C@@H]2OCc3cnnn3CCCC(=O)N([C@H](C)CO)C[C@@H]2C)cc1 | inactive | –
52 | CN(C)C(=O)Oc1cc(OC(=O)N(C)C)cc(C(O)CNC(C)(C)C)c1 (stereo unspecified) | inactive | –
53 | NC(=O)Cn1cc(C(=O)c2ccccc2F)c2ccccc21 | inactive | –
54 | CC1CCC(N(C)C2CCN(C)CC2)CC1 (stereo unspecified) | inactive | –
55 | COc1ccccc1C(=O)N[C@@H]1c2ccccc2C2(CCN(Cc3nc(C(C)C)cs3)CC2)[C@H]1O | 1.64 µM (active) | –
56 | CC(=NC1CCN(Cc2ccccc2)CC1)c1c(O)n(C)c(=O)n(C)c1=O | inactive | –
57 | CSc1nc2ccc(C)cc2c(=O)n1-c1cccnc1 | inactive | –
58 | O=c1c2ccccc2nc(/C=C/c2ccc(F)cc2)n1-c1ccccc1O | 16.4 µM (active) | –
59 | COC(=O)C1=C(c2ccccc2)C[C@@H]2CC[C@H]1N2C(=O)N1CCCCC1 | 6.51 µM (active) | –
60 | CC[C@]1(O)C(=O)OCc2c1cc1n(c2=O)Cc2cc3ccccc3nc2-1 | 0.0211 µM (active) | –
61 | NCC(O)c1ccc(O)cc1 (stereo unspecified) | inactive | –
